Data on 2 molecules can be found in PubChem BioAssay AID2284202 (EPA ToxCast).

The source made the active and inactive calls. The calls were made as follows: active = hit-call score of the fitted dose curve at least 0.9, where 1 is the maximum; inactive = score below 0.9.

As a reminder, the AC50 is the concentration at which the activity in the assay is half-maximal.

The target of this test is human Dopamine Transporter (DAT), SLC6A3 (gene 6531) (UniProt Q01959). Put plainly: ERF_FR_TR_hSLC6A3: Eurofins (ERF) Radioligand Binding LeadHunter Assay for human Dopamine Transporter (DAT) Antagonism, conducted at France lab site. On the procedure: ERF_FR_TR_hSLC6A3 is a biochemical, single-readout assay that uses extracted gene-proteins in a cell-free assay. Measurements were taken 2 hour after chemical dosing in a 96-well plate. See DAT Human Dopamine Transporter Binding (Antagonist Radioligand) Assay, Cerep.ERF_FR_TR_hSLC6A3 is an assay component calculated from the ERF_FR_TR_hSLC6A3 assay. It is designed to measure radioligand binding using a type of binding reporter as detected by scintillation counting with radiometry technology.Data from the assay component ERF_FR_TR_hSLC6A3 was analyzed at the assay endpoint, ERF_FR_TR_hSLC6A3, in the positive analysis fitting direction relative to DMSO as the negative control and baseline of activity. Using a type of binding reporter, loss-of-signal activity can be used to understand changes in binding as they relate to gene SLC6A3. To generalize the intended target to other relatable targets, this assay endpoint is annotated to the transporter intended target family, where the subfamily is SLC6 / Monoamine.
human Dopamine Transporter (DAT), SLC6A3 (gene 6531), sequence (Q01959 whole entry, looked up): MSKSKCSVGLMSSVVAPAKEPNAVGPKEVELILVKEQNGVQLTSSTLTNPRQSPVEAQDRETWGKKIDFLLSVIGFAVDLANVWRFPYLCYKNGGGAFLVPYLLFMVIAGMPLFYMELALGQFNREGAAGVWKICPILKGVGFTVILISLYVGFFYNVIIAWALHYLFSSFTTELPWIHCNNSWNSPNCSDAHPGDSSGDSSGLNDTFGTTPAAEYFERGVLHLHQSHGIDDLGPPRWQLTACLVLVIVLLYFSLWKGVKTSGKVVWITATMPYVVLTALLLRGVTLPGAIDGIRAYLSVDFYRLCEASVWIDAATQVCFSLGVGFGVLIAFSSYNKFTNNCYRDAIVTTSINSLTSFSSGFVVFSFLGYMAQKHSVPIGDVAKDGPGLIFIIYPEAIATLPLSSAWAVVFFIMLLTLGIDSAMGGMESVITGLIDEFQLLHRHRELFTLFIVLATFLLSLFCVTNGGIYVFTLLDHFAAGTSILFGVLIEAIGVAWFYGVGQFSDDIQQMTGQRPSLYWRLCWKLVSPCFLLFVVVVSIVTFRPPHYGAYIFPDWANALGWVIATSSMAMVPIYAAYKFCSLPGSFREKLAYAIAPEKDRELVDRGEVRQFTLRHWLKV
Human cells are incubated for 120 minutes at 4C with [3H]BTCP (4 nM) ligand and BTCP as control inhibitor. Test Sample Requirements: Minimum for 1) Screen: 60 ul of 10 mM stock -OR- 1 mg (pre-weighed) for 10 uM final testing. 2) Dose Response: 90 ul of 10 mM stock -OR- 1 mg (pre-weighed) for a top concentration at 10 uM.
On to `O=C(/C=C/c1ccc(O)cc1)CC(=O)/C=C/c1ccc(O)cc1`, for which the concentration at half-maximal activity (AC50) was 2.89 µM (active).
For `COc1cc(CCC(=O)CC(=O)CCc2ccc(O)c(OC)c2)ccc1O` the value was 2.97 µM (active).
